D3 ag: agonists of human D3 dopamine receptor | D3R DiscoveRx beta-arrestin cells, luminescence, 90 min | 410,000 tested, 0.58% active | P35462 | max activation, %; in the data active = max activation above about 30%; note: 0% is about no effect
Target sequence (P35462 whole entry, looked up): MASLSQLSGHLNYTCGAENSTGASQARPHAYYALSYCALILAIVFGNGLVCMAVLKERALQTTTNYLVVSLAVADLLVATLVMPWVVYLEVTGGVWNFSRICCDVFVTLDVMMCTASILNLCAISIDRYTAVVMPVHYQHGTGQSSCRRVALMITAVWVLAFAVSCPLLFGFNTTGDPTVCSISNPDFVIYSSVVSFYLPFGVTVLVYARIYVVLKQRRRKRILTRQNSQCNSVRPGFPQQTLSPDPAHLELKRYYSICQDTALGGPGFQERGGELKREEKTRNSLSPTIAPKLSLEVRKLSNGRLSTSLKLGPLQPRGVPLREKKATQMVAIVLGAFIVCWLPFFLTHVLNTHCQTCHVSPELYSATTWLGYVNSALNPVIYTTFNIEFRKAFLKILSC
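Cells at 1500/well, incubated overnight, then treated with pinned compounds (dopamine as control) for 90 min at 37 degrees C. DiscoveRx reagent added for 30 - 60 minutes at room temperature; luminescence read.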
a7 integrin act: activates integrin-mediated alleviation for muscular dystrophy | alpha7betagal myoblasts, beta-gal FDG fluorescence, 48 h | Potency, µM (highest dose often 38.3 µM), inactives show top-dose activation, usual class: activators | 350,000 tested, 0.064% active | AID 624291; active = well fitted activation curve with a large enough effect; inconclusive = small, poorly fitted or top-dose-only effect; inactive = no such curve, though single readings can be large or run the other way;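 note: potency is the fitted concentration of half-maximal effect; 100% = response of the positive control SU9516; nearly all actives have a fitted effect of over 60% in size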
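alpha7betagal+/- myoblasts (passage 13, 250/well) treated 48 h at 37C with compounds at 1:260 dilution of DMSO stock. Lysed, then beta-galactosidase activity read as FDG fluorescence (ex 480/em 540) after 30 min, with pre-read for autofluorescence.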
DRD3 antagonist: blocks the human D3 dopamine receptor; max response, negative = inhibition, %; D3R cells, DiscoveRx beta-arrestin luminescence, antagonist mode; stronger effect = lower value; P35462; 360,000 tested, 2.5% active; in the data active = max response below about -50%; inconclusive = no clear call, values can overlap the other calls; note: % is set by controls: 0 for no effect and ±100 for the full control effect
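Cells plated overnight at 1500 cells/well, then exposed to library compounds with dopamine controls for 90 minutes at 37 degrees C. DiscoveRx reagent added for 30–60 minutes at room temperature; luminescence read, quantitative HTS format.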
The depositor's hits bear a star; [ ] = remark or other dose. In the library only some 2.9% were active in any assay of this set; here they are far more common.

Screening COc1ccc(C(CNC(=O)c2cccc(NS(=O)(=O)c3ccc(C)c(F)c3)c2)N(C)C)cc1 (centres undefined) returned D3 ag -23.3, a7 integrin act -39.0% and DRD3 antagonist -58.5*.
CNc1cncc(-c2cc(C)c(O)c(C)c2)n1 was read as D3 ag 76.4* and DRD3 antagonist -3.5.
Screening Cc1ccc2nc(-c3ccc(NS(C)(=O)=O)cc3)cc(-c3ccccc3)c2c1 returned D3 ag 17.9, a7 integrin act -45.3% and DRD3 antagonist -15.6.
Screening CC(Sc1nnc(Cc2cccs2)n1C1CCCCC1)C(N)=O (centres undefined) returned D3 ag -1.6, a7 integrin act 21.2% and DRD3 antagonist -23.1.
Screening COC(=O)N1C(=O)[C@@](c2ccccc2)(C2CCCCC2)N1C(=O)OC returned D3 ag -13.9, a7 integrin act 0.0% and DRD3 antagonist -54.2*.
CN(C)CC/C=C1/c2ccc(F)cc2Sc2ccc(Cl)cc21 was read as D3 ag -10.0, a7 integrin act -79.2% and DRD3 antagonist -83.9*.
COc1ccc(CCN(C)C/C=C/c2ccccc2[N+](=O)[O-])cc1OC was read as D3 ag -17.5, a7 integrin act -36.5% and DRD3 antagonist -60.2*.
For C=C(C)C1CC=C(C)CC1 (centres undefined) the results were D3 ag -7.6.
`Clc1c(-c2nnc3n2CCC3)sc2ccccc12` gave D3 ag -6.6, a7 integrin act -17.4% and DRD3 antagonist -16.9.
`Cn1c(Cn2cnc([N+](=O)[O-])n2)nnc1SCC(=O)Nc1ccccc1` gave D3 ag 11.3, a7 integrin act -8.8% and DRD3 antagonist 10.2.
`O=C(Cn1cc(COc2ccc(Cl)c(Cl)c2)nn1)NS(=O)(=O)c1ccccc1C(F)(F)F` gave D3 ag -4.6 and DRD3 antagonist -67.1*.
`Cc1ccc(-n2sc3ccccc3c2=O)cc1` gave D3 ag -9.3, a7 integrin act -6.9% and DRD3 antagonist -16.7.
Screening O=C(Cn1c(=O)oc2ccccc21)c1ccccc1 returned D3 ag 2.3, a7 integrin act -7.2% and DRD3 antagonist 15.1.
Cc1cc(CCC(=O)O)c(C)cc1CCC(=O)O was read as D3 ag -10.9, a7 integrin act 5.5% and DRD3 antagonist -52.0*.
O=C(CN1CCOc2ccccc21)NCc1ccc(Cl)cc1 was read as D3 ag 3.8, a7 integrin act -13.0% and DRD3 antagonist 7.0.
`CC(=O)c1ccc(NC(=O)CN2CCCCCC2)cc1` gave D3 ag -10.5, a7 integrin act inconclusive and DRD3 antagonist -4.2.
Screening CNCCOc1ccccc1-c1ccccc1 returned D3 ag -1.1, a7 integrin act -46.7% and DRD3 antagonist inconclusive.
Screening COc1cc(C(=O)NC(=S)Nc2ccc(Cl)c(C(=O)O)c2)cc(OC)c1OC returned D3 ag -11.5, a7 integrin act 7.4% and DRD3 antagonist -89.5*.
For Cc1cc(C)c(S(=O)(=O)N2CCN(c3ccc([N+](=O)[O-])c(NCc4ccco4)c3)CC2)c(C)c1 the results were D3 ag -15.8, a7 integrin act 14.8% and DRD3 antagonist -23.8.
`O=C(CCCc1nc(-c2ccc(Cl)cc2)no1)NCC1CCCO1` (centres undefined) gave D3 ag 34.0*, a7 integrin act -30.4% and DRD3 antagonist 6.6.
`COCCNC(=O)c1noc2c1CCc1cc(OC)ccc1-2` gave D3 ag 10.9, a7 integrin act 2.0% and DRD3 antagonist inconclusive.
`CCOC(=O)C1=C(COC(=O)c2cc(S(=O)(=O)N3CCOCC3)ccc2F)NC(=O)NC1C` (centres undefined) gave D3 ag 13.0, a7 integrin act inconclusive and DRD3 antagonist 15.6.
For COC(=O)c1cc2c(ccn2-c2ccc(F)cc2)n1Cc1ccc(OC)cc1 the results were D3 ag -4.8, a7 integrin act -5.5% and DRD3 antagonist -13.3.
`CCCNC(=O)C1(C)CCCN(C(=O)c2ccc(OC(F)F)cc2)C1` (centres undefined) gave D3 ag 6.1 and DRD3 antagonist 1.0.
Screening COCCNC(=O)c1ccc2c3n(nc2c1)-c1ccc(C)cc1CO3 returned D3 ag 5.0, a7 integrin act 4.9% and DRD3 antagonist 24.6.
For c1ccc(CN2C3=NCCN3c3ccccc32)cc1 the results were D3 ag 13.4, a7 integrin act 0.0% and DRD3 antagonist 12.6.
Cn1cccc1C(=O)NC(=O)COC(=O)c1ccc(S(C)(=O)=O)cc1 was read as D3 ag -10.3, a7 integrin act 27.3% and DRD3 antagonist 32.2.
`COc1ccccc1NC(=O)NCCN1CCCCC1` gave D3 ag -13.5, a7 integrin act 8.8% and DRD3 antagonist -10.6.
O=C(NCc1ccc2c(c1)OCO2)c1cc(-c2ccccc2Cl)on1 was read as D3 ag -0.1, a7 integrin act 10.0% and DRD3 antagonist -58.8*.
For O=C(NCCN1CCCCC1)c1ccc(=O)oc1 the results were D3 ag -13.7, a7 integrin act 31.1% and DRD3 antagonist 20.1.
OCC[C@@H]1C[C@H](O)[C@@H](O)[C@@]2(OCCCc3cc(C(F)(F)F)ccc32)O1 was read as D3 ag 3.8 and DRD3 antagonist -10.6.
For CCNC(=O)C1(C)CCCN1C(=O)c1cnc2ccccc2n1 (centres undefined) the results were D3 ag -3.4 and DRD3 antagonist -57.9*.
CCCNC(=O)c1cc(C2CCCCN2S(=O)(=O)c2ccccc2)on1 (centres undefined) was read as D3 ag -13.5 and DRD3 antagonist -24.1.
Screening Cc1ccc(NC(=O)n2ncc3c(C)cccc32)c(C)c1 returned D3 ag -19.0, a7 integrin act 8.8% and DRD3 antagonist 0.7.
Cc1ccn(C(=O)c2cc3c(C)nn(-c4ccccc4)c3s2)n1 was read as D3 ag 1.2, a7 integrin act -5.8% and DRD3 antagonist -51.7*.
Screening c1cc2c3c(cccc3c1)NC1(CCC3(CC1)Nc1cccc4cccc(c14)N3)N2 returned D3 ag -2.2, a7 integrin act 6.6% and DRD3 antagonist 34.4.
Nc1nc(-c2cc3c(cc2Cl)OCCO3)cs1 was read as D3 ag 3.4, a7 integrin act -3.8% and DRD3 antagonist -11.5.
Cc1nc2cc(C(F)(F)F)ccc2n1CCNc1nc(-c2ccc(F)cc2)cs1 was read as D3 ag 0.5, a7 integrin act 16.8% and DRD3 antagonist 7.5.
Screening Cc1cc(NC(=O)COC(=O)COc2ccc3c(c2)CCC3)no1 returned D3 ag 1.9, a7 integrin act 11.7% and DRD3 antagonist -1.6.
COc1ccccc1NS(=O)(=O)c1ccc(C)c(C(=O)Nc2ccc(S(=O)(=O)Nc3onc(C)c3C)cc2)c1 was read as D3 ag 1.4, a7 integrin act -17.2% and DRD3 antagonist 23.9.
For CCOC(=O)C1CCN(C/C=C/c2ccccc2OC)CC1 the results were D3 ag -57.1, a7 integrin act -19.7% and DRD3 antagonist -67.8*.
For CC(=O)c1ccc(S(=O)(=O)NCC(=O)N2CCN(C/C=C/c3ccccc3)CC2)cc1 the results were D3 ag 43.3*, a7 integrin act 21.4% and DRD3 antagonist -10.8.

Assay outcomes deposited in PubChem by National Center for Advancing Translational Sciences (NCATS).
